Screening data (PubChem BioAssay)
Only some compounds are listed: those with a hit (about 4.2% of all), similar ones and a draw of the others.
Integrin act MD – activators of alpha7 integrin expression for muscular dystrophy; alpha7betagal myoblasts, beta-gal FDG fluorescence, 48 h; Potency, µM (doses to about 38.3 µM), inactives show at the top dose activation, most hits filed as activators; 0.064% of 350,000 active; AID 624291;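 note: 100% = response of the positive control SU9516; nearly all actives have a fitted effect of over 60% in size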
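alpha7betagal+/- myoblasts (passage 13, 250/well) treated 48 h at 37C with compounds at 1:260 dilution of DMSO stock. Lysed, then beta-galactosidase activity read as FDG fluorescence (ex 480/em 540) after 30 min, with pre-read for autofluorescence.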
MCF10A rerep – induces DNA re-replication in MCF 10a normal breast cells. MCF 10A DNA re-replication, Hoechst nuclear intensity, 48 h. Potency, µM (top dose mostly 46.1 µM), inactives show top-dose activity, positive = re-replication, usual class: activators. 2.9% of 350,000 active. AID 624296; note: % of control where 0% means no effect; nearly all actives have a fitted effect of over 50% in size
SW480 rerep – induces DNA re-replication in SW480 colon adenocarcinoma cells | 1.8% of 340,000 active | SW480 DNA re-replication, Hoechst DNA content imaging, 48 h | Potency, µM (highest dose often 46.1 µM), for the others: at the highest dose re-replication activation, most hits filed as activators; note: % of control where 0% means no effect; nearly all actives have a fitted effect of over 55% in size
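Compounds, transferred as 23 nL by pin tool, were incubated with cells for 48 hr; DNA content per nucleus was then quantified by Hoechst staining and fluorescence plate imaging.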
A-T KAP1 phos – potential ataxia-telangiectasia treatment | AID 485349 | Potency, µM (series often up to 57.5 µM), inactives show top-dose activation, actives largely listed as activators | 0.19% of 320,000 active | F2112 A-T fibroblasts, KAP-1 phosphorylation AlphaLISA; neocarzinostatin DNA damage 30 min before lysis; note: % of control where 0% means no effect; nearly all actives have a fitted effect of over 45% in size
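hTERT-immortalized A-T patient fibroblasts (F2112), 500 cells/well in OPTI-MEM, 1% FBS, got compounds for 60 min, then NCS for 30 min at 37C. Lysates were then assayed for phospho-KAP-1 by AlphaLISA (anti-pKAP1 donor, anti-KAP1 acceptor beads), 6 hr at 25C.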
Mito fusion yeast – inhibitors of mitochondrial division or activators of mitochondrial fusion; S. cerevisiae fusion-defective mutant growth rescue, CellTiterGlo 48 h; Potency, µM (highest dose often 46.1 µM), without a hit: at the top dose growth rescue (activation), most hits filed as activators; 0.23% of 320,000 active; note: % of control where 0% means no effect; nearly all actives have a fitted effect of over 45% in size
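Luminescent cell viability in 1536-well qHTS format served as the measure of rescued growth in ts fusion-mutant S. cerevisiae cultured on non-fermentable YPEG for 48 hours at 37C.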
An asterisk follows results filed as active; ? = inconclusive; · = not tested or not shown; [ ] = another dose, or the depositor's remark. Calls come from the whole dose curve; as a rule, active = well fitted activation curve with a large enough effect; inconclusive = small, poorly fitted or top-dose-only effect; inactive = no such curve, though single readings can be large or run the other way. Potency is the fitted concentration of half-maximal effect.

SMILES	Integrin act MD	MCF10A rerep	SW480 rerep	A-T KAP1 phos	Mito fusion yeast
COc1ccc(-c2nn(-c3ccccc3)cc2/C=N/Nc2ccc3ccccc3n2)cc1OC	10%	?	26µM*	9%	?
CC(C)(C)c1ccc(/C=C/C(=O)Nc2ccc3c(c2)OCCO3)cc1	·	·	·	·	15µM*
Cc1[nH][nH]c(=O)c1C(c1ccc(-c2cccc(Cl)c2)o1)c1c(C)[nH][nH]c1=O	0%	18µM*	0%	10%	-1%
COc1ccccc1OCC(=O)Nc1ccc(C(=O)Nc2ccccc2C(=O)O)cc1	25%	·	·	·	·
NC(=S)N/N=C/c1cccc(/C=N/NC(N)=S)c1	22%	4%	3%	-3%	2%
Cc1ccc(CCNC(=O)C2CCCN(c3nc4ccccc4o3)C2)cc1 (stereo not drawn)	8%	1%	3%	-1%	-6%
Cc1ccc(CC(=O)NC2CCCc3ccccc32)cc1C (stereo not drawn)	-4%	-17%	?	1%	0%
O=C(NC(C(=O)c1ccccc1)c1ccccc1)c1ccccc1 (stereo not drawn)	12%	-3%	7%	·	·
CC(/C=N/NC(=O)c1cc(-c2ccccc2)nc2ccccc12)=C\c1ccco1	-27%	?	8.2µM*	-1%	21%
Cn1cc(C(=O)c2ccc(Cl)cc2Cl)cc1C(=O)N/N=C(\N)COc1ccc(Cl)cc1Cl	-50%	?	9.2µM*	-3%	-1%
CCOc1ccccc1CNC(=O)c1cc2oc3ccccc3c2n1CC	-26%	18µM*	4%	2%	16%
CCN(CC)CC(=O)N1N=C(c2cccs2)CC1c1ccco1 (stereo not drawn)	13%	?	-4%	-6%	0%
CCOc1ccc(N2C(=O)CC(Sc3nnnn3-c3ccccc3)C2=O)cc1 (stereo not drawn)	-70%	?	16µM*	-11%	3%
CC(C)(C)c1ccc(C(=O)CCCSC2=C(C#N)C(c3ccco3)C3=C(CCCC3=O)N2)cc1 (stereo not drawn)	-61%	?	?	3%	1%
Cc1ccccc1S(=O)(=O)N1C[C@H]2CON(C)[C@H]2C[C@H]1c1cccc(-c2ccc(C#N)cc2)c1	-7%	-3%	4.1µM*	·	·
Fc1ccc(-c2nc3ccccn3c2NCc2ccc3c(c2)OCO3)cc1	15%	11µM*	?	15%	?
CCCCN(CCCNC(=O)c1ccc2c(c1)NC(=O)CN2C)c1ccccc1	-61%	·	·	·	·
COc1ccccc1NS(=O)(=O)c1cc(-c2cnc(C3CC3)o2)ccc1C	-40%	?	?	16%	-1%
O=C(CSc1ncccc1C(=O)O)NC12CC3CC(CC(C3)C1)C2	-4%	-36%	7%	4%	-8%
CCCNS(=O)(=O)c1ccc(CCC(=O)Nc2cc(Cl)ccc2Oc2ccccc2)cc1	-55%	8.2µM*	5%	-2%	27%
Cc1cc(C)c(OCC(=O)N/N=C/c2ccc3c(c2)OCO3)c(C)c1	-22%	2.9µM*	?	-3%	-3%
CCN(CC)CCNc1ncnc2c1sc1nc(N3CCCC3)c3c(c12)CC(C)(C)OC3	0%	21µM*	14%	1%	0%
Cc1ccc(S(=O)(=O)CCC(=O)c2ccc(F)cc2)cc1	-54%	4.6µM*	?	19%	0%
Nc1nonc1-n1nnc(C(=O)N/N=C/c2cc(Br)ccc2O)c1CNc1ccccc1	-28%	7.3µM*	?	-5%	-6%
Oc1ccc(COCc2ccc(F)cc2)c2cccnc12	·	·	·	2%	11%
SMILES	Integrin act MD	MCF10A rerep	SW480 rerep	A-T KAP1 phos	Mito fusion yeast
CC(Sc1nc(=O)cc(N)n1CCc1ccccc1)C(=O)Nc1ccc(Cl)cc1 (stereo not drawn)	·	·	·	·	0%
Cc1ccc(OCC(=O)N/N=C/C=C/c2ccco2)c(Br)c1	-11%	?	16µM*	0%	0%
COc1ccccc1C(=O)/C=C/c1ccc(N2CCCCC2)c([N+](=O)[O-])c1	-61%	6.5µM*	18µM*	-8%	4%
CCCS(=O)(=O)N1CCN(Cc2ccc3c(c2)c2ccccc2n3CC)CC1	-45%	13µM*	?	-10%	4%
COc1ccc(NC(=O)COc2ccc(C)c(C)c2)cc1S(=O)(=O)N1CCCCC1	-13%	-8%	-76%	1%	22%
COC(=O)C1=CN(Cc2ccc(OC)c(OC)c2)C=C(C(=O)OC)C1c1cccc(OC)c1OC	1%	?	?	29%	7%
CCN1c2ccccc2NC2N=C(OC)C(c3ccccc3)C21 (stereo not drawn)	-50%	?	16µM*	25%	4%
CCn1nc(NC(C)=O)c2cc3cccc(C)c3nc21	14%	3%	123%	5%	10%
CC(=O)N1CCN(C(=O)c2cc(C)nc3ccccc23)CC1	11%	?	-9%	-1%	0%
COc1ccccc1C(C(C(=O)c1ccccc1)N1CCOCC1)N1CCOCC1 (stereo not drawn)	0%	-24%	-8%	·	·
C=C(C)COc1ccc(-c2nc(N)nc(C(F)(F)F)c2-c2ccc(OC)cc2)c(O)c1	-16%	2.6µM*	21µM*	10%	30%
Cc1ccccc1NS(=O)(=O)c1ccc2[nH]cc(C(=O)NC3CCCCC3)c(=O)c2c1	·	·	·	-11%	-5%
Cc1cc(C)nc(N/N=C/c2ccccc2)n1	18%	2%	-5%	-2%	8%
COc1cc2c(cc1OC)[C@@H]1O[C@](CCCCN3C(=O)c4ccccc4C3=O)(C2)Oc2cc(C)n(-c3ccccc3)c(=O)c21	·	·	·	-4%[11.5 µM]	1%[9.22 µM]
Cc1noc(C)c1CCC(=O)Nc1cc(C(=O)O)ccc1Cl	-5%	·	·	·	·
Fc1ccc(C2NC(=S)NC3=C2N2CCC3CC2)cc1 (stereo not drawn)	6%	13µM*	2%	3%	2%
N#CCSc1nc2ccccc2c(=O)n1C1CCCCC1	0%	-1%	0%	2%	-12%
COc1ccc2[nH]c(C)c(C(=O)CN(C)CC3OCCO3)c2c1	-5%	-1%	-20%	-9%	0%
CC(C)(C)OC(=O)N(CCc1ccccc1)Cc1ccccc1OCc1ccc(NC(=O)C2CCC2)cc1	3%	6.5µM*	?	·	·
